# Source: PubChem BioAssay (Tox21)
# A number with no mark means an inactive call. Records with an inconclusive call do not appear. Where a call stands in place of a potency, no number is given. Active and inactive are the calls of the source. Unless noted, the call rests on the fitted dose curve; in most records, active means well fitted curve in the direction sought with a large enough effect in the repeat runs; inconclusive means weak or mixed curves; inactive means no such curve, though single readings can be large; an effect the other way counts as inactive or inconclusive.
# Legend:
# [1] = qHTS assay to identify small molecule agonists of the estrogen receptor alpha (ER-alpha) signaling pathway in the presence of an antagonist - cell viability counter screen (AID 1259386); conditions: VM7Luc4E2 viability, CellTiter-Fluor fluorescence, 22 h; series mostly up to 92.4 µM;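 further: cells exposed to compounds for 22 h at 37 °C before the viability read; nearly all actives have a fitted effect of over 30% in size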; further: potency means the concentration at half of the fitted maximal effect
# Procedure, shortened: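 Viability counter screen using VM7Luc4E2 (full-length ER-alpha, four ERE-luciferase). The cells were treated with compounds alongside ICI-182,780 10.0nM for 22hr, and live-cell protease fluorescence was quantified with CellTiter-Fluor.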
# [2] = target: Progesterone receptor (Homo sapiens) (UniProt P06401); assay: qHTS assay to identify small molecule agonists of the progesterone receptor (PR) signaling pathway (AID 1346784; calls by dose curve; further: nearly all actives have a fitted effect of over 30% in size); conditions: PR-UAS-bla HEK293T, beta-lactamase FRET ratio, 16 h; series mostly up to 92.4 µM
# Progesterone receptor (Homo sapiens), sequence (P06401 whole entry, looked up): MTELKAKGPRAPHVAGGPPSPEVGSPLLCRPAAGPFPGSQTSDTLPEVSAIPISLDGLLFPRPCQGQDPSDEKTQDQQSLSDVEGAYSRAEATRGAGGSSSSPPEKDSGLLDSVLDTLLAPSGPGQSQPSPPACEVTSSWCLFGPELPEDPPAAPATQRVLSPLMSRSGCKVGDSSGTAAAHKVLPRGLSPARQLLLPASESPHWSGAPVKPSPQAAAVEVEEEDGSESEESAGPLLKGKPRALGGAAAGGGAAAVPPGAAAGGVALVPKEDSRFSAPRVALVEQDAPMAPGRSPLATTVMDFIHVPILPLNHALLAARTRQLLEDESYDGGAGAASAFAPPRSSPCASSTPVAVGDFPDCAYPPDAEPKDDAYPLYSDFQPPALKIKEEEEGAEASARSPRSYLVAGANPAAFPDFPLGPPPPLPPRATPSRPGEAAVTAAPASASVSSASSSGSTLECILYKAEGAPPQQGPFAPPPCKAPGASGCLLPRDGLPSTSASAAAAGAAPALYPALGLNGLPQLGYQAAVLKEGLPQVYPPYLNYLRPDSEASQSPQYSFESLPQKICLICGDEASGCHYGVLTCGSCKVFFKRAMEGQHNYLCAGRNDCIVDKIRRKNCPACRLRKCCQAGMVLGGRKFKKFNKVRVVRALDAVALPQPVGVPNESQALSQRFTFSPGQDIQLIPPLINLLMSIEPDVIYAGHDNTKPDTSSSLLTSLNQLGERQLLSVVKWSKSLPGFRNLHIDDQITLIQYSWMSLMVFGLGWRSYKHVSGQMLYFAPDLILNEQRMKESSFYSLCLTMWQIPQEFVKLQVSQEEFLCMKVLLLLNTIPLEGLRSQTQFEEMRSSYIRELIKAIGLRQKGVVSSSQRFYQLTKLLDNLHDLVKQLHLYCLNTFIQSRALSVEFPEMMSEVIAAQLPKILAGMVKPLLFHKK
# Procedure, shortened: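 Beta-lactamase reporter read-out: after 16 hr compound treatment at 37C and a further 2 hr at room temperature with LiveBLAzer B/G FRET substrate, fluorescence was measured in PR-UAS-bla HEK 293T cells grown in 2% charcoal-stripped serum.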
# [3] = target: Progesterone receptor (Homo sapiens) (UniProt P06401); assay: qHTS assay to identify small molecule antagonists of the progesterone receptor (PR) signaling pathway (AID 1346795; active means well fitted inhibition curve with a large enough effect in the signal ratio in the repeat runs, not every such curve was filed as active; the % refers to the signal ratio; further: potency means the concentration at half of the fitted maximal effect); conditions: PR-UAS-bla HEK293T, beta-lactamase FRET ratio, 16 h; series mostly up to 92.4 µM
# Procedure, shortened: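 Read-out is fluorescence from the LiveBLAzer B/G FRET substrate, cleaved by a UAS-controlled beta-lactamase in PR-UAS-bla HEK293T cells after 16 hr exposure to compound plus 1 nM promegestone (final), followed by 2 hr at room temperature.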
# [4] = qHTS assay to identify small molecule antagonists of the progesterone receptor (PR) signaling pathway - cell viability counter screen (AID 1346798); conditions: PR-UAS-bla HEK293T viability, CellTiter-Glo luminescence, 16 h; series mostly up to 92.4 µM;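 further: HEK293T PR-UAS-bla cells stimulated with the agonist R5020; nearly all actives have a fitted effect of over 50% in size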
# Procedure, shortened: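 HEK293T PR-UAS-bla, 2% charcoal-stripped FBS; 4 hr pre-plate; cpd + R5020, 16 h 37C; LiveBLAzer read first; then CellTiter-Glo 30 min RT, luminescence.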
# [5] = qHTS assay to identify small molecule agonists of the progesterone receptor (PR) signaling pathway - cell viability counter screen (AID 1346799; calls by dose curve; further: nearly all actives have a fitted effect of over 45% in size); conditions: PR-UAS-bla HEK293T viability, CellTiter-Glo luminescence, 16 h; series mostly up to 92.4 µM
# Procedure, shortened: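 Luminescence from CellTiter-Glo, added after the beta-lactamase FRET read in the same wells, gave cytotoxicity in PR-UAS-bla HEK293T cells treated with compounds for 16 hr at 37C.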
# [6] = qHTS assay to identify small molecule antagonists of the TGF-beta/Smad signaling pathway - cell viability counter screen (AID 1346824); conditions: SBE-bla HEK293T viability, CellTiter-Glo luminescence; series mostly up to 76.8 µM; further: nearly all actives have a fitted effect of over 50% in size
# Procedure, shortened: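 Cytotoxicity counter-screen run in the same wells as the beta-lactamase Smad reporter read: CellTiter-Glo luminescence after 30 min at room temperature. HEK 293T SBE-bla cells had 5 hr compound exposure at 37 C with TGF-beta1 (0.25 ng/mL stock).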
# [7] = qHTS assay to identify small molecule agonists of the TGF-beta/Smad signaling pathway - cell viability counter screen (AID 1346829); conditions: SBE-bla HEK293T viability, CellTiter-Glo luminescence, 5 h; series mostly up to 76.8 µM; further: top concentration of the series differs between compounds; nearly all actives have a fitted effect of over 45% in size
# Procedure, shortened: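 After overnight seating at 37 C and 5% CO2, reporter cells got compounds for 5 hr and FRET substrate for 2 hr; cell viability then came from CellTiter-Glo luminescence.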
# [8] = qHTS assay to identify small molecule agonists of the TGF-beta/Smad signaling pathway (AID 1346859; active means well fitted activation curve with a large enough effect in the signal ratio in the repeat runs, not every such curve was filed as active; the % refers to the signal ratio); conditions: SBE-bla HEK293T, TGF-beta/Smad beta-lactamase reporter, 5 h; series mostly up to 76.8 µM
# Procedure, shortened: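 SBE-bla HEK 293T, 4,000 cells/well, plated o/n; cpd in DMSO, 5 hr, 37 C/5% CO2; B/G FRET substrate 2 hr RT; ex 405, em 460/530 nm.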
# [9] = target: Thyrotropin-releasing hormone receptor (Homo sapiens) (UniProt P34981); assay: qHTS assay to identify small molecule antagonists of the thyrotropin-releasing hormone receptor (TRHR) signaling pathway (AID 1346877; active means well fitted inhibition curve with a large enough effect in the repeat runs, not every such curve was filed as active); conditions: TRHR-HEK293, TRH-induced calcium fluorescence, antagonist mode; series mostly up to 51.3 µM
# Thyrotropin-releasing hormone receptor (Homo sapiens), sequence (P34981 whole entry, looked up): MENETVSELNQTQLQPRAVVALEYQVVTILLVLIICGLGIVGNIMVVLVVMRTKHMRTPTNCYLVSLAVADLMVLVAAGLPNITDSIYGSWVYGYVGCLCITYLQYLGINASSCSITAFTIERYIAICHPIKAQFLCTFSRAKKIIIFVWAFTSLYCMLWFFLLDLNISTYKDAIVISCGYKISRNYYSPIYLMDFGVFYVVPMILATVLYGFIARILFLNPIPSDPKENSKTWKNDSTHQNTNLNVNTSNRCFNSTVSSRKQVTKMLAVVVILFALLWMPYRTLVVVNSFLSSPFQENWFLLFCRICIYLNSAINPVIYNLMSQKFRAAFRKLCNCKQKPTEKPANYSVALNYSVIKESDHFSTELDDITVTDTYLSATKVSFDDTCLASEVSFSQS
# Procedure, shortened: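 Following an 18 h incubation at 37 °C and a 2 h calcium dye load, TRHR-HEK293 cells were exposed to compound (5 min, room temperature) and challenged with TRH, 1 nM final.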
# [10] = target: Thyrotropin-releasing hormone receptor (Homo sapiens) (UniProt P34981); assay: qHTS assay to identify small molecule agonists of the thyrotropin-releasing hormone receptor (TRHR) signaling pathway (AID 1346891; calls by dose curve); conditions: TRHR-HEK293 calcium fluorescence, agonist mode; series mostly up to 57.6 µM
# Procedure, shortened: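 Intracellular calcium rise, read as fluorescence every second for 3 min, served as the agonist signal in dye-loaded HEK293 cells expressing TRHR; each compound ran at 15 concentrations in triplicate.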
# [11] = Human pregnane X receptor (PXR) small molecule agonists, qHTS cell viability counter screen (AID 1346977); conditions: PXR-Luc HepG2 viability, CellTiter-Fluor, 24 h; series mostly up to 92.4 µM; further: nearly all actives have a fitted effect of over 50% in size; further: potency means the concentration at half of the fitted maximal effect
# Procedure, shortened: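 PXR-Luc HepG2, 2,000 cells/well, 5% charcoal-stripped FBS; 5hr settle; cpd 24hr, 37C/5% CO2; CellTiter-Fluor at 23hr, read 1hr later (fluorescence).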
# [12] = Caspase-3/7 induction in HepG2 cells by small molecules, qHTS assay (AID 1346978); conditions: HepG2 caspase-3/7 activation, Caspase-Glo luminescence, 17 h; series mostly up to 92.4 µM; further: nearly all actives have a fitted effect of over 15% in size
# Procedure, shortened: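 Caspase-3/7 induction was measured by Caspase-Glo 3/7 luminescence (30 min, room temperature) after a 17 hr compound exposure of wild-type HepG2 cells seeded at 2,000 per well and pre-incubated 5 hr.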
# [13] = Caspase-3/7 induction in CHO-K1 cells by small molecules, qHTS cell viability counter screen (AID 1346979); conditions: CellTiter-Fluor fluorescence, 17 h; series mostly up to 92.4 µM; further: nearly all actives have a fitted effect of over 35% in size; further: potency means the concentration at half of the fitted maximal effect
# Procedure, shortened: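 Cells (CHO-K1, wild type) are plated at 1,500 per well and incubated 5hr. Test compounds in DMSO are then pinned in, followed by 16hr at 37C and 5% CO2. Viability is read by CellTiter-Fluor fluorescence after 1hr.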
# [14] = Caspase-3/7 induction in CHO-K1 cells by small molecules, qHTS assay (AID 1346980); conditions: CHO-K1 caspase-3/7 induction, Caspase-Glo luminescence, 17 h; series mostly up to 92.4 µM; further: nearly all actives have a fitted effect of over 15% in size
# Procedure, shortened: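 Luminescent Caspase-Glo 3/7 read (30min, room temperature) quantified apoptosis induction. Cells were wild-type CHO-K1, treated with compound for 17hr at 37 C and 5% CO2.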
# [15] = target: Acetylcholinesterase (Homo sapiens) (UniProt P22303); assay: Acetylcholinesterase (AChE) small molecule antagonists: colormetric cell-based qHTS assay (AID 1347395; calls by dose curve; further: nearly all actives have a fitted effect of over 30% in size); conditions: SH-SY5Y cells AChE activity, colorimetric (Ellman); series mostly up to 115 µM
# Acetylcholinesterase (Homo sapiens), sequence (P22303 whole entry, looked up): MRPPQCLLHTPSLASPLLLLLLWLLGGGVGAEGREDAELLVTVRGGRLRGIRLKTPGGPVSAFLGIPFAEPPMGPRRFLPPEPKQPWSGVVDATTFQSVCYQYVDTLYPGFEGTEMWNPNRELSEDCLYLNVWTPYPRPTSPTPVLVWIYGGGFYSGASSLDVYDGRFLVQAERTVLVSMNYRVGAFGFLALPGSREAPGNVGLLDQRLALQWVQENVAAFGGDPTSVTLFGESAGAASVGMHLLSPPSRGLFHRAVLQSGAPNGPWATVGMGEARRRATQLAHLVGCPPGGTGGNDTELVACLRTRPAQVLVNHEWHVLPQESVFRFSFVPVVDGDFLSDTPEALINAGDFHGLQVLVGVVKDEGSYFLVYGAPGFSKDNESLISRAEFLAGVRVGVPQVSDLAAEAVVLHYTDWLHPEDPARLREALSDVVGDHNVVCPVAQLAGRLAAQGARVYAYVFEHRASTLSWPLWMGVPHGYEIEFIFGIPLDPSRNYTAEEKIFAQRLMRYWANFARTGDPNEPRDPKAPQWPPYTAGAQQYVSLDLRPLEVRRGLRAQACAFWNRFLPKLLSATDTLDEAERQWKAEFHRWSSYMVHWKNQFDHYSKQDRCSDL
# Procedure, shortened: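 Colorimetric read-out: DTNB detects thiocholine released when cellular AChE in SH-SY5Y cells hydrolyses acetylthiocholine. Cells attached overnight, received compound for 30 min at 37 C, then substrate mix for 90 min at 37 C.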
# [16] = Caspase-3/7 induction in HepG2 cells by small molecules, qHTS cell viability counter screen (AID 1346981); conditions: CellTiter-Fluor fluorescence, 17 h; series mostly up to 92.4 µM; further: nearly all actives have a fitted effect of over 30% in size; further: potency means the concentration at half of the fitted maximal effect
# Procedure, shortened: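 Viability determined by CellTiter-Fluor fluorescence in HepG2 wells also used for the luminescent Caspase-Glo 3/7 read. Compounds were present for 16 hr at 37 C, 5% CO2 before reagent addition.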
# [17] = target: Nuclear receptor subfamily 1 group I member 2 (Homo sapiens) (UniProt O75469); assay: Human pregnane X receptor (PXR) small molecule agonists, qHTS assay (AID 1346982); conditions: PXR-Luc HepG2, CYP3A4 luciferase reporter, 24 h; series mostly up to 92.4 µM; further: nearly all actives have a fitted effect of over 35% in size; further: potency means the concentration at half of the fitted maximal effect
# Nuclear receptor subfamily 1 group I member 2 (Homo sapiens), sequence (O75469 whole entry, looked up): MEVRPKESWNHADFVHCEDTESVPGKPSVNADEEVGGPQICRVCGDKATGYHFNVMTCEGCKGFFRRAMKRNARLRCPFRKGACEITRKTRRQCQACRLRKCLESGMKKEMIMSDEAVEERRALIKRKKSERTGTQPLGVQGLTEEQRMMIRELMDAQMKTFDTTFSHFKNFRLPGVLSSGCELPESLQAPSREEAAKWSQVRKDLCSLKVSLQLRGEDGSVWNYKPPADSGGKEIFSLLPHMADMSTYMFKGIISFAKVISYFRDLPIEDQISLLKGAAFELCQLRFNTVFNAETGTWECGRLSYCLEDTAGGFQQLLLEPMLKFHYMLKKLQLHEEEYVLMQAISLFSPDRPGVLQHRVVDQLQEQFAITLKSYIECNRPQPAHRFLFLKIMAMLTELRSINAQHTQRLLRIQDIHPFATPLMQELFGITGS
# Procedure, shortened: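 Compound-induced hPXR transactivation of a CYP3A4 luciferase reporter was scored in HepG2 PXR-Luc cells over 24 hr at 37 C, 5% CO2, by luminescence.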
# [18] = target: Nuclear receptor subfamily 1 group I member 2 (Rattus norvegicus) (UniProt Q9R1A7); assay: Rat pregnane X receptor (rPXR) activation by small molecules, qHTS assay (AID 1346983); conditions: rPXR luciferase reporter cells, One-Glo luminescence, 24 h; stronger effect = higher value; further: nearly all actives have a fitted effect of over 20% in size
# Nuclear receptor subfamily 1 group I member 2 (Rattus norvegicus), sequence (Q9R1A7 whole entry, looked up): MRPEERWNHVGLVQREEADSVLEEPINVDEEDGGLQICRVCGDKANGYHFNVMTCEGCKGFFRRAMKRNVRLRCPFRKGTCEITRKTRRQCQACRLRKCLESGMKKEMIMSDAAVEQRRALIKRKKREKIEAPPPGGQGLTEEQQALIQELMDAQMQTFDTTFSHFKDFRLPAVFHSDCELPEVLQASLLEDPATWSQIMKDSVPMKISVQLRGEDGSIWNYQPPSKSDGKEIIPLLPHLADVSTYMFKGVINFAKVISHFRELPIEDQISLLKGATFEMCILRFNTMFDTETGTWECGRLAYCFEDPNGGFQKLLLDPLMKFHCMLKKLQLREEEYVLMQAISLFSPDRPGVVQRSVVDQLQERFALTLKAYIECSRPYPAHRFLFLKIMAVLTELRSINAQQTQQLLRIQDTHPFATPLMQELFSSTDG
# Procedure, shortened: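 Luminescent readout (One-Glo luciferase, 30 min room temperature) followed 24 hr compound treatment at 37 C of rPXR cells plated 2,000 per well and preincubated 5hr; qHTS format with compounds delivered in DMSO.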
# [19] = target: Nuclear receptor subfamily 1 group I member 2 (Homo sapiens) (UniProt O75469); assay: CYP3A4 induction through human pregnane X receptor (PXR) by small molecules, qHTS assay (AID 1346984); conditions: DPX-2 HepG2 PXR, CYP3A4-luciferin luminescence, 24 h; series mostly up to 46.1 µM; further: nearly all actives have a fitted effect of over 40% in size
# Procedure, shortened: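 Readings come from a luciferase reporter: DPX-2 cells, which are HepG2 cotransfected with PXR and a CYP3A4-promoter construct, were exposed to test compounds for 24 h at 37C before One-Glo detection.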
# [20] = target: Nuclear receptor subfamily 1 group I member 2 (Homo sapiens) (UniProt O75469); assay: Human pregnane X receptor (PXR) activation by small molecules, qHTS assay (AID 1346985); conditions: DPX-2 HepG2 CYP3A4-luciferase, 24 h; series mostly up to 38.3 µM; further: nearly all actives have a fitted effect of over 40% in size
# Procedure, shortened: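 DPX-2 cells (HepG2 co-transfected with a PXR response element and a CYP3A4-promoter luciferase construct) were seeded at 2,000 per well, rested 5 hr at 37C, then exposed to DMSO-dissolved compounds for 24 hr. Activation was read as luciferase luminescence.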
Compound,Potency [1],Potency [2],Potency [3],Potency [4],Potency [5],Potency [6],Potency [7],outcome [8],Potency [9],outcome [10],Potency [11],Potency [12],Potency [13],Potency [14],Potency [15],Potency [16],Potency [17],max activation [18] [%],outcome [19],Potency [20]
O=C(O)C(O)C(O)C(=O)O (stereo not given),inactive,inactive,inactive,inactive,inactive,inactive,inactive,inactive,inactive,inactive,inactive,inactive,inactive,inactive,inactive,,,,,
CC(CC(C(N)=O)(c1ccccc1)c1ccccc1)N(C)C (stereo not given),inactive,inactive,inactive,inactive,inactive,inactive,inactive,inactive,inactive,inactive,inactive,inactive,inactive,inactive,inactive,inactive,inactive,,,
O=C(O)C(Cl)(Cl)Br,inactive,inactive,inactive,inactive,inactive,inactive,inactive,inactive,inactive,inactive,,inactive,inactive,inactive,inactive,inactive,inactive,,,
Nc1ccc2c(c1)Cc1ccccc1-2,inactive,inactive,6.08 µM (active),inactive,inactive,inactive,inactive,inactive,,inactive,inactive,inactive,inactive,inactive,inactive,inactive,27.1 µM (active),,,
CC(C)CCON=O,inactive,inactive,inactive,inactive,inactive,inactive,inactive,inactive,inactive,inactive,inactive,inactive,inactive,inactive,inactive,,inactive,-3.41,inactive,inactive
CCCCC#N,inactive,inactive,inactive,inactive,inactive,inactive,inactive,inactive,,inactive,inactive,inactive,inactive,inactive,inactive,inactive,inactive,,,
OC[P+](CO)(CO)CO,inactive,inactive,inactive,inactive,inactive,inactive,inactive,inactive,inactive,inactive,inactive,inactive,inactive,inactive,inactive,inactive,61.8 µM (active),,,
CCC1CCC(=O)O1 (stereo not given),inactive,inactive,inactive,inactive,inactive,inactive,inactive,inactive,,inactive,,inactive,inactive,inactive,inactive,inactive,inactive,,,
O=C1NC(=O)C(=O)C(=O)N1,inactive,inactive,inactive,inactive,inactive,inactive,,inactive,,,inactive,inactive,inactive,inactive,inactive,inactive,inactive,,,
COC(=O)Cc1ccccc1,inactive,inactive,inactive,inactive,inactive,inactive,inactive,inactive,,,inactive,inactive,inactive,inactive,inactive,inactive,inactive,,,
CCC1(CCC(C)C)C(=O)NC(=O)NC1=O,inactive,inactive,inactive,inactive,inactive,inactive,inactive,inactive,,,inactive,inactive,inactive,inactive,inactive,inactive,inactive,,,
COc1ccccc1N1CCNCC1,inactive,inactive,inactive,inactive,inactive,inactive,,inactive,,inactive,,inactive,inactive,inactive,,inactive,inactive,-3.01,inactive,inactive
CCN(C(C)=O)c1cccc(-c2ccnc3c(C#N)cnn23)c1,inactive,inactive,inactive,inactive,,inactive,inactive,inactive,inactive,inactive,inactive,inactive,inactive,inactive,inactive,inactive,inactive,-2.18,inactive,inactive
O=C(N/N=C/c1ccc([N+](=O)[O-])o1)c1cc([N+](=O)[O-])cc([N+](=O)[O-])c1O,21.1 µM (active),inactive,inactive,inactive,,inactive,inactive,inactive,inactive,inactive,21.1 µM (active),inactive,23.7 µM (active),inactive,inactive,13.3 µM (active),inactive,3.24,inactive,inactive
C#CC(O)(C=CCl)CC (stereo not given),inactive,inactive,inactive,inactive,inactive,inactive,inactive,inactive,,,inactive,inactive,inactive,inactive,inactive,inactive,inactive,,,
C[N+](C)(C)CC1CO1 (stereo not given),inactive,inactive,inactive,inactive,,inactive,inactive,inactive,inactive,inactive,inactive,inactive,inactive,inactive,inactive,inactive,inactive,,,
